This passage reports outcome results from PubChem BioAssay AID488848 (Broad Institute, 2010).

The structures appear in SMILES notation. Potency and affinity values are given separately. Active and inactive are the calls of the source.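 The calls were made as follows: active = compounds lowering caspase signal with half-maximal concentration at most ten times their top tested dose; inconclusive = flat curve with 30 to 70% inhibition, or poor fit; inactive = the rest.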

This test can be described thus: suppression of cytokine-induced beta-cell apoptosis – INS-1E, caspase luminescence, dry powder, beta-cell apoptosis inhibitor project, dose response (AID 488848).

For the molecule `COc1ccc(S(=O)(=O)N(C)C[C@@H]2Oc3c(NC(=O)Nc4cccc5ccccc45)cccc3C(=O)N([C@@H](C)CO)C[C@H]2C)cc1Cl`, the call was inactive.
In the case of `C[C@@H]1CN([C@@H](C)CO)C(=O)c2cccc(NC(=O)Nc3cccc4ccccc34)c2O[C@H]1CN(C)S(=O)(=O)c1cccc(F)c1` it was “inactive”.
On to `COc1ccc(S(=O)(=O)N(C)C[C@@H]2Oc3c(NC(=O)Nc4cccc(C(F)(F)F)c4)cccc3C(=O)N([C@@H](C)CO)C[C@H]2C)cc1`, for which the molecule was called inactive.
Take `C[C@@H]1CN([C@@H](C)CO)C(=O)c2cccc(NC(=O)Nc3cccc4ccccc34)c2O[C@H]1CN(C)S(=O)(=O)c1ccc2c(c1)CCC(=O)N2`: the molecule was classed as inactive.
In the case of `C[C@@H]1CN([C@@H](C)CO)C(=O)c2cccc(NC(=O)Nc3cccc4ccccc34)c2O[C@H]1CN(C)S(=O)(=O)c1ccc(Oc2ccccc2)cc1` it was “inactive”.
The value for `C[C@@H]1CN([C@@H](C)CO)C(=O)c2cccc(NC(=O)Nc3ccc(F)cc3)c2O[C@H]1CN(C)S(=O)(=O)c1ccc(Cl)cc1` was “inactive”.
Turning to `COc1ccc(S(=O)(=O)N(C)C[C@@H]2Oc3c(NC(=O)NC4CCCc5ccccc54)cccc3C(=O)N([C@@H](C)CO)C[C@H]2C)cc1` (stereo not given in full), the molecule was called inactive.
For `COc1ccc(S(=O)(=O)N(C)C[C@@H]2Oc3ccc(NC(=O)Nc4cccc5ccccc45)cc3C(=O)N([C@@H](C)CO)C[C@H]2C)cc1`, the molecule was classed as inactive.
In the case of `C[C@@H]1CN([C@@H](C)CO)C(=O)c2cccc(NC(=O)Nc3cccc4ccccc34)c2O[C@H]1CN(C)S(=O)(=O)c1ccc(-c2ccccc2)cc1` it was “inactive”; in that of `COc1ccc(S(=O)(=O)N(C)C[C@@H]2Oc3c(NC(=O)Nc4cccc5ccccc45)cccc3C(=O)N([C@@H](C)CO)C[C@H]2C)cc1F`, “inactive”.
For the molecule `Cc1ccc(S(=O)(=O)N(C)C[C@@H]2Oc3c(NC(=O)Nc4ccc(F)cc4)cccc3C(=O)N([C@H](C)CO)C[C@H]2C)cc1`, the call was inactive.
Turning to `COc1ccc(S(=O)(=O)N(C)C[C@@H]2Oc3c(NC(=O)Nc4ccc5occc5c4)cccc3C(=O)N([C@@H](C)CO)C[C@H]2C)cc1`, the result was inactive.
In the case of `COc1ccccc1S(=O)(=O)N(C)C[C@@H]1Oc2c(NC(=O)Nc3cccc4ccccc34)cccc2C(=O)N([C@@H](C)CO)C[C@H]1C` it was “inactive”; in that of `C[C@@H]1CN([C@@H](C)CO)C(=O)c2cccc(NC(=O)Nc3cccc4ccccc34)c2O[C@H]1CN(C)S(=O)(=O)c1ccccc1F`, “inactive”.
The value for `COc1ccc(S(=O)(=O)N(C)C[C@@H]2Oc3c(NC(=O)Nc4cccc5c4CC(C)(C)O5)cccc3C(=O)N([C@@H](C)CO)C[C@H]2C)cc1` was “inactive”; that for `COc1ccc(S(=O)(=O)N(C)C[C@@H]2Oc3c(NC(=O)Nc4cc(F)ccc4F)cccc3C(=O)N([C@@H](C)CO)C[C@H]2C)cc1` was “inactive”.
In the case of `COc1ccc(S(=O)(=O)N(C)C[C@@H]2Oc3c(NC(=O)Nc4ccccc4-c4ccccc4)cccc3C(=O)N([C@@H](C)CO)C[C@H]2C)cc1` it was “inactive”; in that of `COc1ccc(S(=O)(=O)N(C)C[C@@H]2Oc3c(NC(=O)Nc4ccc5c(c4)OCCO5)cccc3C(=O)N([C@@H](C)CO)C[C@H]2C)cc1`, “inactive”.
Turning to `C[C@@H]1CN([C@@H](C)CO)C(=O)c2cccc(NC(=O)Nc3cccc4ccccc34)c2O[C@H]1CN(C)S(=O)(=O)c1ccc(Cl)cc1`, the molecule was called inactive.
In the case of `COc1cccc(S(=O)(=O)N(C)C[C@@H]2Oc3c(NC(=O)Nc4cccc5ccccc45)cccc3C(=O)N([C@@H](C)CO)C[C@H]2C)c1`, the molecule was classed as inactive.
The value for `C[C@@H]1CN([C@@H](C)CO)C(=O)c2cccc(NC(=O)Nc3cccc4ccccc34)c2O[C@H]1CN(C)S(=O)(=O)Cc1ccc(F)cc1` was “inactive”; that for `COc1ccc(S(=O)(=O)N(C)C[C@@H]2Oc3c(NC(=O)Nc4cccc5c4NSN5)cccc3C(=O)N([C@@H](C)CO)C[C@H]2C)cc1` was “inactive”; that for `COc1ccc(S(=O)(=O)N(C)C[C@@H]2Oc3c(NC(=O)Nc4cc(F)cc5c4OCOC5)cccc3C(=O)N([C@@H](C)CO)C[C@H]2C)cc1` was “inactive”.
With `COc1ccc(S(=O)(=O)N(C)C[C@@H]2Oc3c(NC(=O)Nc4cccc5ccccc45)cccc3C(=O)N([C@@H](C)CO)C[C@H]2C)c(OC)c1`, the call was inactive.
Take `C[C@@H]1CN([C@@H](C)CO)C(=O)c2cccc(NC(=O)Nc3cccc4ccccc34)c2O[C@H]1CN(C)S(=O)(=O)c1ccc(F)cc1`: the result was inactive.
